Measurements from ChEMBL document CHEMBL4513216, “Probing the Open Global Health Chemical Diversity Library for Multistage-Active Starting Points for Next-Generation Antimalarials” (ACS Infect Dis, 2020).
Screen size: about 65,000 compounds; about 2,100 (3.2%) showed an effect of 50% or more. The median lay at about -52%. The full list was thinned out, with strong results kept by preference.

system: Plasmodium falciparum; experiment: Screen against P. falciparum Asexual Blood Stage (ABS), at 5uM; type: functional, Dd2; conditions: tested at 5 uM

SMILES | INHIBITION [%]
Cc1nc(CNC(=O)Nc2ccc3c(c2)CCCC(=O)N3)sc1C | -39.6
C=Cn1ncc(CN2C[C@@H]3C[C@@H](O)CN3C[C@@H]2Cc2ccccc2)c1C | -7.65
Cc1cccc(C)c1Oc1ncccc1CNC(=O)C1(C)CCCNC1 (centres undefined) | 56.1
COCCN1C[C@H]2[C@@H](C1)N(Cc1cnn(C)c1)CC[C@H]2OC | -59.7
CNC(=O)N1C[C@@H]2C[C@H](C(=O)Nc3cccnc3)[C@H](C1)O2 | -142
Cc1ccccc1C1(C(=O)NCCN2CCCC2)CCOCC1 | -5.04
CCN1CCN(c2ccc(F)cc2C(C)NCc2noc(C)n2)CC1 (centres undefined) | 53.9
CCc1nc(C2CCCN2CCCSC)no1 (centres undefined) | 42.3
CCc1cccc(N2CCC(NC(=O)c3ccoc3C)CC2)c1 | -16.9
COCc1nc(N(C)C)ncc1C(=O)OC | -29.3
CC1=N[C@@]2(CC[C@@H]3CN(Cc4cccc(Cl)c4)C[C@@H]32)C(=O)N1CC1CC1 | 67.2
O=C(c1cccc(Cl)c1)N1CC[C@H]2[C@H]1CCN2CC1CC1 | -55.8
CN1CC2(CCN(Cc3cccc(C#N)c3)CC2)CC1=O | -15.1
CC(C)c1nc(C2CCCN2CCS(=O)(=O)c2ccccc2)no1 (centres undefined) | -158
CCOc1ccc(Cl)cc1CNCCCn1ccnc1 | 52.8
Cc1cc(C)c2nc(C)c(C(=O)N3CCC(N4CCCC4)CC3)cc2c1 | -39.3
COCC(=O)N1CCC2(CCN(Cc3ccccn3)CC2)CC1 | -158
COC[C@@]12CCO[C@@H]1CCN(Cc1ccc(C)s1)C2 | -35.8
CCc1nc(C)c(C(=O)NCCn2nc3ccccn3c2=O)s1 | -71.9
COc1c(CNC2CCc3ccccc32)c(C(C)C)nn1C (centres undefined) | 62.5
O=C(NCCc1ccn(-c2ccccc2)n1)N1CCCC(CO)C1 (centres undefined) | -78.9
COc1ccccc1-n1nc(CC(C)C)nc1CSc1nnc(N)s1 | -36.5
CCc1nnsc1C(=O)NC1CCN(CCOc2ccc(Br)cc2)CC1 | 2.8
O=C(NCc1ccc2c(c1)CCCO2)c1ccc(C2CCNC2)cc1 (centres undefined) | -95.6
Cc1nnsc1CN1C[C@H]2CC[C@@H](C1)N(Cc1ccccc1)C2 | -69.4
COc1cccc(OCCNS(=O)(=O)Cc2ccccc2)c1 | -91.8

SMILES | INHIBITION [%]
O=S(=O)(c1cccs1)N1CC[C@@H](O)[C@@H]1Cc1ccncc1 | -17
O=C(c1cccc2ncccc12)N1CCCC(n2ccnc2)C1 (centres undefined) | -2.7
Oc1coc2cc(OC[C@@H]3CCCN4CCCC[C@H]34)ccc12 | -8.29
Cc1ncc(C(=O)N2CCCC2(C)C(=O)N2CCOCC2)c(C)n1 (centres undefined) | -32.2
O=C(NCC(O)c1ccc(Cl)c(F)c1)NC1CC=CC1 (centres undefined) | -14.7
CC(C)(CNC(=O)CCOc1cccc(F)c1)C(N)=O | -172
Cc1nc(CN(C)CC2CCCN2c2cccnn2)oc1C (centres undefined) | -18.6
c1csc(CN2CCCN(c3ccc(Cn4ccnc4)cn3)CC2)c1 | -41.4
COc1cccc(CN2C[C@@H]3COC[C@]3(COCc3ccccn3)C2)c1 | 61
O=C(CC1CC1)N[C@@H]1CN(C(=O)c2ccsc2)C[C@@H]2CCCO[C@@H]21 | -17.8
Cc1cccc(C(C(=O)NC(C)(C)CN2CCCC2)N(C)C)c1 (centres undefined) | 38.5
CC1(C(=O)NCc2cccc(C(F)(F)F)c2)CCOCC1 | -26.5
Cc1csc2ncnc(N3CCC(Cn4cc(C(C)(C)N)nn4)CC3)c12 | 35
CCn1cc(CN2CCCC(c3[nH]ncc3-c3ccc(C)cc3)C2)cn1 (centres undefined) | 60.9
O=C(c1ccncc1)N1CCC2(CC1)CCN(C(=O)c1cccnc1)C2 | -57.2
O=C(N1CCCC1)N1CCC2(CCCN(CCOc3ccccc3)C2)C1 (centres undefined) | -1.79
O=C(C1CC1)N1CCCC1C1CCN(Cc2ccccc2)CC1 (centres undefined) | -40.8
Cc1cc(-c2cnc(N3CCC(C(N)=O)CC3)nc2C(C)C)on1 | -7.12
O=C([C@@H]1COC[C@H]2CN(C3CCCC3)C[C@H]21)N1CCC(F)CC1 | -68.8
CNC(=O)c1cn2cc(-c3cccc(Cl)c3)n(CC3CC3)c(=O)c2n1 | 19.5
Cc1cc2n(n1)CC(CNCc1ccc(-n3cccn3)nc1)CN2 (centres undefined) | 15.1
O=C(C(CNCc1cccs1)c1ccccc1)N1CCOCC1 (centres undefined) | 7.93
CSc1ccc(CN2CCCC3(CNC(=O)c4ccccc4O3)C2)cc1 (centres undefined) | -85.7
COc1ccc(CN2C[C@@H](CN(C)C)[C@@H](CO)C2)cc1CN1CCCC1 | -71
Cc1nc(N2CCC3(CCOC3)C2)c2cc[nH]c2n1 (centres undefined) | -21.2
Cc1noc(C)c1-c1n[nH]c2c1CN(S(=O)(=O)c1cccs1)CC2 | -24.2

SMILES | INHIBITION [%]
Cc1ccc(OC2(C(=O)NC(C)Cc3ccsc3)CCNCC2)cc1 (centres undefined) | 52.5
Cc1cccc(CN2C[C@@H]3CCCO[C@@H]3[C@H](Nc3ccccn3)C2)n1 | 55.6
COCc1nc(N(C)CCSc2ccccc2)c2cnn(C)c2n1 | -14.2
Cc1cc2c(N3CCC(N(C)CCc4cnn(C)c4)CC3)ncnc2s1 | -30.9
c1nc(CCNc2nc(C3CC3)nc3c2CCNCC3)c[nH]1 | -79.3
CN(C)CCNC(=O)c1ccc2ccc(N(C)CC3CC3)n2c1 | 19.9
Oc1cccc(CN2CCN(C3CCc4ccccc4C3)CC2)c1 (centres undefined) | 14.6
CS(=O)(=O)NC[C@H]1Cn2c(-c3ccccc3)cnc2CO1 | -21
Cc1ccc(-c2cc(C(=O)NCCCc3csc(N)n3)[nH]n2)s1 | 66.5
COc1cccc(O)c1CN1CCCC(Nc2cccc(F)c2)C1 (centres undefined) | 51.3
COc1ccc(-c2ccc(C3CNCCO3)nc2)cc1 (centres undefined) | 65
CCN(c1ccc(C(=O)NCc2cc[nH]n2)cc1)C(C)C | 60.1
CN(CCCC1CCCO1)S(=O)(=O)NCc1ccccc1 (centres undefined) | -55.1
CC(C)(C)OC(=O)NCCc1csc(N2CCCC2)n1 | -50.6
Cn1nc(C2CCCNC2)c2c(C(=O)NC3CC3)cc(C3CC3)nc21 (centres undefined) | -98.6
COCCCNC(=O)CN1CCOC(c2ccccc2)C1 (centres undefined) | -41.4
Cn1cncc1CN1CCCC1c1cncc(Oc2ccc(F)cc2)n1 (centres undefined) | -32.7
CCN1CCC(NC(=O)c2ccc(F)cc2I)CC1 | 50
Cc1ccc(C(=O)NC2CCN(C(=O)Nc3ccncc3)CC2)o1 | -195
CC(C)(CNC(=O)CCCOc1cccc(F)c1)C(N)=O | 44.9
CC(CNC(=O)C1(c2ccc(F)cc2)CC1)CN1CCCC1=O (centres undefined) | 11.4
CCOCCN1CCC(C(=O)c2cc(F)ccc2F)CC1 | 5.36
CCn1c(CN(C)Cc2csc(C)n2)nc2cc(F)ccc21 | 61
COc1cc(N2C[C@@H]3COC[C@]3(COc3ncccc3F)C2)ncn1 | -25.8
OC1(CNCc2ccc(F)c(C(F)(F)F)c2)CCSCC1 | 56.4
CCOCC(=O)N1C[C@@H]2CC[C@H](Oc3ccccc3)[C@@H]2C1 | -68.1

SMILES | INHIBITION [%]
Cc1cnc(CN2CCOC(Cn3nc(C)cc3C)C2)cn1 (centres undefined) | -20.8
Cc1nc(-c2ccc(Cl)cc2)n(CC(=O)NC(C)C)c(=O)c1CCO | -186
CC(C)COc1ccccc1C(N)CC(C)C (centres undefined) | 28.3
O=C1N(Cc2cccc(F)c2F)CCCC1(O)CNCc1ccccc1 (centres undefined) | 61.9
COc1ccc(F)c(CN2CCCC(O)(CNCc3ccon3)C2=O)c1 (centres undefined) | -19
Cc1cc(C(=O)N2C[C@@H]3COC[C@]3(CN(C)C)C2)sc1C | -113
Cc1cc(C[C@@H]2CCC[C@H]2NCc2ccccc2C(F)(F)F)on1 | 15.6
CCOc1cc(C=Cc2ncc(C(=O)NC)s2)ccc1OC | 25.6
O=C(NCCCSc1ccc(F)cc1)C1CCc2cn[nH]c2C1 (centres undefined) | -54.6
O=C(CN1CCOCC1)N(c1ccccc1)c1ccccc1 | -110
COCCN1CC[C@@H](O)[C@@H]1Cc1ccccc1 | -32.4
Cn1cc(NC(=O)N2CCC2c2ccccc2)ccc1=O (centres undefined) | 54.8
CCOC(=O)N1CC(=O)N(Cc2ccc(OC)cc2)CC(O)C1 (centres undefined) | -109
CC(C)(C)c1cc(CN2C[C@@H]3CC[C@H]2CN(Cc2cscn2)C3)n[nH]1 | 20.1
O=C1CC2(CCCCN2C(=O)Cc2ccccc2)CN1c1cccnc1 (centres undefined) | -37.3
CCN(CC)Cc1ccc(C(=O)NC2CCc3cc(F)ccc32)o1 (centres undefined) | 16.3
CN1CCCCC1C(=O)N1CCN(c2ccccc2C#N)CC1 (centres undefined) | 11.5
NC(=O)C1(Cc2ccccc2-c2cncnc2)CCCNC1 (centres undefined) | -114
CC(=O)c1cccc(OCCCC(=O)NCC2CCCN2C)c1 (centres undefined) | 3.79
O[C@H]1[C@H](n2cc(CN3CCCC3)nn2)c2ccccc2C12CCNCC2 | 63.2
CSc1nccc(N2CCC(NCc3nc(C)cc(C)n3)CC2)n1 | -119
c1ccc(CN2CCC3(COCc4cnc(NCC5CC5)nc43)C2)cc1 (centres undefined) | 50.2
O=C(Cc1ccco1)N1CCC2(CCOCC2COCC2CC2)CC1 (centres undefined) | -30.9
Cc1ccc(NC2CCN(C(=O)c3sccc3C3CC3)CC2)nn1 | -28.9
COc1ccc(-c2noc(CN3CCc4cncnc4C3)n2)cc1 | 6.71
Cc1cc(N2CCN(C(=O)c3cc(Cl)c[nH]3)CC2)nc(C(C)C)n1 | 13
